PubChem BioAssay AID1159580 (chemical genetic matrix, 2015)
About 2,000 (36%) of roughly 5,500 compounds were called active. Another 18% or so got no clear call; they are omitted. Cut-off read from the data, not from the text of the source: active = normalized growth mostly below about 0.91 (no sharp cut-off); inconclusive = no clear call, values can overlap the other calls; inactive = mostly above about 0.92. Some of the results follow.

Test: chemical genetic growth profiling, strain panel (AID 1159580);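 note: tested at 20 µM; growth read once vehicle control cultures reached saturation at 30 °C; 1 = growth at the plate median or of vehicle wells; lower values mean less growth of the strain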
Conditions: growth OD

Measured: normalized growth

CCC(C)C(=O)OC1[C@@H]2CC3=C4CC(=O)O[C@@H](c5ccoc5)[C@]4(C)CCC3[C@@](C)(C2=O)[C@@H](CC(=O)OC)C1(C)C (stereo partly specified)
inactive: S. cerevisiae deletion strains, locus YJL187C, strain SWE1, stronger effect = lower value 1.01 | S. cerevisiae deletion strains, locus YJR066W, strain TOR1, stronger effect = lower value 0.91 | S. cerevisiae deletion strains, locus YJR075W, strain HOC1, stronger effect = lower value 1.01 | S. cerevisiae deletion strains, locus YKL009W, strain mrt4, stronger effect = lower value 0.965 | S. cerevisiae deletion strains, locus YKL068W, stronger effect = lower value 0.999 | S. cerevisiae deletion strains, locus YKL085W, strain MDH1 (second series), stronger effect = lower value 0.988 | S. cerevisiae deletion strains, locus YKL085W, strain MDH1, stronger effect = lower value 0.988 | S. cerevisiae deletion strains, locus YKL160W, strain elf1, stronger effect = lower value 1.01 | S. cerevisiae deletion strains, locus YKR001C, strain vps1, stronger effect = lower value 1.01 | S. cerevisiae deletion strains, locus YKR026C, strain gcn3, stronger effect = lower value 1.01 | S. cerevisiae deletion strains, locus YKR091W, strain srl3, stronger effect = lower value 1 | S. cerevisiae deletion strains, locus YLL001W, strain dnm1, stronger effect = lower value 1.01 | S. cerevisiae deletion strains, locus YLL026W, stronger effect = lower value 1 | S. cerevisiae deletion strains, locus YLL041C, strain sdh2, stronger effect = lower value 1.01 | S. cerevisiae deletion strains, locus YLR027C, strain aat2, stronger effect = lower value 1.02 | S. cerevisiae deletion strains, locus YLR039C, strain RIC1, stronger effect = lower value 0.974 | S. cerevisiae deletion strains, locus YLR058C, strain SHM2, stronger effect = lower value 1.01 | S. cerevisiae deletion strains, locus YLR102C, strain apc9, stronger effect = lower value 1 | S. cerevisiae deletion strains, locus YLR113W, strain HOG1, stronger effect = lower value 1.03 | S. cerevisiae deletion strains, locus YLR221C, strain rsa3, stronger effect = lower value 0.998 | S. cerevisiae deletion strains, locus YLR258W, strain gsy2, stronger effect = lower value 1.01 | S. cerevisiae deletion strains, locus YLR262C, strain YPT6 (second series), stronger effect = lower value 0.947 | S. cerevisiae deletion strains, locus YLR268W, strain sec22, stronger effect = lower value 0.989 | S. cerevisiae deletion strains, locus YLR320W, strain mms22, stronger effect = lower value 1.01 | S. cerevisiae deletion strains, locus YLR342W, strain FKS1 (second series), stronger effect = lower value 1 | S. cerevisiae deletion strains, locus YLR342W, strain FKS1, stronger effect = lower value 1 | S. cerevisiae deletion strains, locus YLR357W, strain rsc2, stronger effect = lower value 0.991 | S. cerevisiae deletion strains, locus YLR370C, strain arc18, stronger effect = lower value 1.01 | S. cerevisiae deletion strains, locus YLR371W, strain rom2, stronger effect = lower value 1 | S. cerevisiae deletion strains, locus YLR384C, strain iki3, stronger effect = lower value 1.02 | S. cerevisiae deletion strains, locus YLR418C, strain cdc73, stronger effect = lower value 1.04 | S. cerevisiae deletion strains, locus YML016C, strain PPZ1, stronger effect = lower value 0.997 | S. cerevisiae deletion strains, locus YML032C, strain rad52, stronger effect = lower value 1.01 | S. cerevisiae deletion strains, locus YML120C, strain ndi1, stronger effect = lower value 1 | S. cerevisiae deletion strains, locus YML124C, strain tub3, stronger effect = lower value 1.01 | S. cerevisiae deletion strains, locus YMR058W, strain fet3, stronger effect = lower value 1.01 | S. cerevisiae deletion strains, locus YMR078C, strain ctf18, stronger effect = lower value 1.01 | S. cerevisiae deletion strains, locus YMR125W, strain sto1, stronger effect = lower value 1 | S. cerevisiae deletion strains, locus YMR129W, stronger effect = lower value 1.01 | S. cerevisiae deletion strains, locus YMR205C, strain PFK2, stronger effect = lower value 1 | S. cerevisiae deletion strains, locus YMR223W, strain ubp8, stronger effect = lower value 1 | S. cerevisiae deletion strains, locus YMR231W, strain pep5, stronger effect = lower value 0.973 | S. cerevisiae deletion strains, locus YMR307W, strain GAS1, stronger effect = lower value 1.05 | S. cerevisiae deletion strains, locus YNL067W, strain RPL9B, stronger effect = lower value 1.03 | S. cerevisiae deletion strains, locus YNL071W, strain lat1, stronger effect = lower value 1.01 | S. cerevisiae deletion strains, locus YNL128W, strain TEP1, stronger effect = lower value 0.995 | S. cerevisiae deletion strains, locus YNL183C, strain NPR1, stronger effect = lower value 0.927 | S. cerevisiae deletion strains, locus YNL209W, strain ssb2, stronger effect = lower value 1 | S. cerevisiae deletion strains, locus YNL233W, strain BNI4, stronger effect = lower value 0.995 | S. cerevisiae deletion strains, locus YNL248C, strain rpa49, stronger effect = lower value 1 | S. cerevisiae deletion strains, locus YNL250W, strain rad50, stronger effect = lower value 1.03 | S. cerevisiae deletion strains, locus YNL271C, strain bni1, stronger effect = lower value 1 | S. cerevisiae deletion strains, locus YNL298W, strain CLA4, stronger effect = lower value 1.02 | S. cerevisiae deletion strains, locus YNL307C, strain MCK1, stronger effect = lower value 1 | S. cerevisiae deletion strains, locus YNL322C, strain KRE1 (second series), stronger effect = lower value 0.999 | S. cerevisiae deletion strains, locus YNR049C, strain mso1, stronger effect = lower value 1.01 | S. cerevisiae deletion strains, locus YNR052C, strain pop2, stronger effect = lower value 1.01 | S. cerevisiae deletion strains, locus YOL012C, strain htz1 1.11 | S. cerevisiae deletion strains, locus YOL147C, strain pex11, stronger effect = lower value 1 | S. cerevisiae deletion strains, locus YOR001W, strain rrp6, stronger effect = lower value 1.01 | S. cerevisiae deletion strains, locus YOR061W, strain CKA2, stronger effect = lower value 0.995 | S. cerevisiae deletion strains, locus YOR069W, strain VPS5, stronger effect = lower value 1.01 | S. cerevisiae deletion strains, locus YOR070C, strain gyp1, stronger effect = lower value 1.01 | S. cerevisiae deletion strains, locus YOR080W, strain dia2, stronger effect = lower value 0.996 | S. cerevisiae deletion strains, locus YOR083W, strain WHI5, stronger effect = lower value 1 | S. cerevisiae deletion strains, locus YOR106W, strain vam3, stronger effect = lower value 1.02 | S. cerevisiae deletion strains, locus YOR136W, strain idh2, stronger effect = lower value 0.994 | S. cerevisiae deletion strains, locus YOR144C, strain elg1, stronger effect = lower value 1.01 | S. cerevisiae deletion strains, locus YOR184W, strain ser1, stronger effect = lower value 0.983 | S. cerevisiae deletion strains, locus YOR231W, strain MKK1, stronger effect = lower value 0.973 | S. cerevisiae deletion strains, locus YOR265W, strain rbl2, stronger effect = lower value 0.999 | S. cerevisiae deletion strains, locus YOR270C, strain vph1, stronger effect = lower value 1.03 | S. cerevisiae deletion strains, locus YOR290C, strain snf2, stronger effect = lower value 0.978 | S. cerevisiae deletion strains, locus YOR316C, strain cot1, stronger effect = lower value 1 | S. cerevisiae deletion strains, locus YPL051W, strain arl3, stronger effect = lower value 1 | S. cerevisiae deletion strains, locus YPL078C, strain atp4, stronger effect = lower value 1.04 | S. cerevisiae deletion strains, locus YPL106C, strain sse1, stronger effect = lower value 1.01 | S. cerevisiae deletion strains, locus YPL240C, strain hsp82, stronger effect = lower value 1 | S. cerevisiae deletion strains, locus YPL241C, strain CIN2, stronger effect = lower value 0.998 | S. cerevisiae deletion strains, locus YPL256C, strain CLN2, stronger effect = lower value 0.943 | S. cerevisiae deletion strains, locus YPR119W, strain clb2, stronger effect = lower value 1.01 | S. cerevisiae deletion strains, locus YPR141C, strain kar3, stronger effect = lower value 1.01 | S. cerevisiae deletion strains, locus YPR163C, strain tif3, stronger effect = lower value 1 | S. cerevisiae deletion strains, locus YPR167C, strain met16, stronger effect = lower value 0.995 | S. cerevisiae deletion strains, strain wtn01, stronger effect = lower value 0.993 | S. cerevisiae strains, strain wild type, stronger effect = lower value 0.978
